Kir21 inh: Kir2.1 (mouse) channel inhibition. P35561. HEK293-Kir2.1, FluxOR thallium flux fluorescence; hits give low values. B-score at 10 µM. 310,000 tested, 0.85% active. AID 1672;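 active = fluorescence ratio B-score at or below minus 3 SD of library scores, with starting-brightness B-score within 2 SD, cut at about -4.2 in these data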;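 note: channel flux triggered by added potassium and thallium sulfate stimulus; B-score of peak minus minimum fluorescence over baseline after thallium stimulus; more negative B-score means stronger Kir2.1 block with less thallium influx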
TMEM16A act: activates or potentiates the mouse TMEM16A chloride channel. Q8BHY3. HEK293 TMEM16A/YFP-H148Q/I152L, iodide quench fluorescence; hits give low values. B-score at 10 µM. 340,000 tested, 0.3% active;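 active = fluorescence-ratio B-score plate-corrected deviation score at least 3 library SD below zero, with starting fluorescence score within 5 deviations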;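 note: channel opened by trigger with iodide after compound preincubation; score built on the fluorescence ratio of max minus min over baseline; more negative score means more quench and so TMEM16A activation or potentiation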
Target sequence (Q8BHY3 whole entry, looked up): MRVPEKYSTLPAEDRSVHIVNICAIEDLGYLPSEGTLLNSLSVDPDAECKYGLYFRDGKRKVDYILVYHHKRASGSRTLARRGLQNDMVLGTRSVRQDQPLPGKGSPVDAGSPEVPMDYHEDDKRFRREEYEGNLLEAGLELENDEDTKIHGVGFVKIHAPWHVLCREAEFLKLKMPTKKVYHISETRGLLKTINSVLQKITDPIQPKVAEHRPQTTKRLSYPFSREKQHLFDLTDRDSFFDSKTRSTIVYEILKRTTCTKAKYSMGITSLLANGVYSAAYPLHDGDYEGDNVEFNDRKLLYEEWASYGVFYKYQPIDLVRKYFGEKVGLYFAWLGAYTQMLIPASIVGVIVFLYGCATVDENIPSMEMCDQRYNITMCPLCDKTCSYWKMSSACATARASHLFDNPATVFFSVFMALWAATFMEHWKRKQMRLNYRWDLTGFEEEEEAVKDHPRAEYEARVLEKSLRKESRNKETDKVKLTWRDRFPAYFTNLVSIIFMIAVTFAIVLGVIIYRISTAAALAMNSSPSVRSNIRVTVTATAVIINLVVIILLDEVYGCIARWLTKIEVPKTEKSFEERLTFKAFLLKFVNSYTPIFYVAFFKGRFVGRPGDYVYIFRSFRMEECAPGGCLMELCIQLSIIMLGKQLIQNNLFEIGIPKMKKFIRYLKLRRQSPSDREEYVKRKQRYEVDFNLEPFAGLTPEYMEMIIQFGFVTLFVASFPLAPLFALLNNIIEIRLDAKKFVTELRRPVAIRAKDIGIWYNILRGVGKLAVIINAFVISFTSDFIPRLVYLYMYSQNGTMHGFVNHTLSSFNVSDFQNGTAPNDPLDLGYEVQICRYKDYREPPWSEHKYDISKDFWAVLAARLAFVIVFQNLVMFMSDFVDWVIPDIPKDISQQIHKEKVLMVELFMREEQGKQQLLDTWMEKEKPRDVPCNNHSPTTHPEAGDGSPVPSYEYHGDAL
CHT inh: inhibits the human high affinity choline transporter. 310,000 tested, 0.86% active. B-score at 10 µM. CHT-expressing cells, membrane potential dye, choline response; hits give low values;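 active = B-score over 3 SD under the library average, and starting fluorescence ratio not unusually high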;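 note: choline stimulus applied at its EC90 after an EC20 pre-addition; B-score computed on integrated fluorescence ratio after choline addition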
GPR7 antag: blocks human GPR7 receptor signaling; P48145; GPR7-expressing cells, fluorescence antagonist assay; inhibition, % at 4.4 µM; 290,000 tested, 1.1% active; in the data active = inhibition above about 16%, passing the limit was not always enough;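 note: cells stimulated with the agonist NPW; 0% = agonist with vehicle and 100% = vehicle without agonist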
TMEM16A inh: inhibitors of mouse TMEM16A calcium-activated chloride channel; 310,000 tested, 1.2% active; HEK293 TMEM16A/YFP iodide influx fluorescence, ionomycin; normalized B-score (activity score, 25-100; higher = stronger inhibition) at 10 µM; Q8BHY3;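 active = ratio plate-corrected score three or more library SD toward inhibition, starting fluorescence score within five deviations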;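 note: score derived from kinetic fluorescence span divided by baseline fluorescence per well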
CHT PAM: allosteric activators of human choline transporter CHT | AID 488977 | CHT-expressing cells, membrane potential dye, choline EC20; hits give high values; LV-AA mutant CHT in HEK293 cells | 310,000 tested, 0.49% active | B-score at 10 µM;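 active = initial fluorescence not abnormally high and integrated response B-score, plate-corrected, over 3 SD above library mean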
CHT inh conf: confirmation of human choline transporter CHT inhibitors | shares compounds with CHT inh | CHT-expressing cells, choline membrane potential dye; LV-to-AA substituted CHT, HEK293 cells | CHT activity remaining % of control (hits give low values), % at 10 µM | 2,400 tested, 70% active | AID 493221;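 active = choline transporter activity left, mean of duplicates at 10 µM, below buffer-only control mean minus 3 SD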;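 note: depolarization triggered by choline at its EC90 following an EC20 pre-addition; 0% = hemicholinium-3 full block and 100% = buffer-only control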
HEK293 MPD ctr: activity in parental HEK293 cells lacking CHT | shares compounds with CHT inh | membrane potential dye, choline response; active = decrease or increase beyond buffer ±3SD | membrane potential ratio readout (active if shifted either direction beyond buffer ±3SD; no single direction) at 10 µM | 2,400 tested, 4% active;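 note: parental cells lack the transporter so any hit is non-specific; ratio is peak minus trough fluorescence over baseline after EC90 choline challenge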
Active calls of the source: *; i = inactive; . = no result given. A selection: hits, their analogues and other compounds. The true share with any hit is near 3.7%.

SMILES | Kir21 inh | TMEM16A act | CHT inh | GPR7 antag | TMEM16A inh | CHT PAM | CHT inh conf | HEK293 MPD ctr
COCCCNC(=S)N1CCN(C(=O)C(=O)Nc2ccc(C(=O)OC)cc2)CC1 | 0.09 | i | i | -8.6 | i | i | . | .
O=C(Nc1cc(C(F)(F)F)ccc1-n1cncn1)c1ccc([N+](=O)[O-])o1 | 0.01 | i | -6.12* | . | i | i | 32.6%* | i
COc1ccc(C(=O)NC(C)C2CC3CCC2C3)cc1 (stereo unspecified) | 1.19 | i | i | 4.0 | i | i | . | .
CC(Sc1nn(-c2ccccc2)c(=S)s1)C(=O)NCC1CCCO1 (stereo unspecified) | . | i | . | . | . | . | . | .
Cc1cc(F)ccc1NC(=O)CCc1ccc(S(=O)(=O)N2CCOCC2)cc1 | . | i | . | . | . | . | . | .
CCC(C)NS(=O)(=O)c1ccc(NC(=O)c2ccc([N+](=O)[O-])cc2Cl)cc1 (stereo unspecified) | -2.28 | i | -8.86* | 19.6 | i | i | i | i
O=C(c1nn(-c2ccccc2)c(=O)c2ccccc12)N1CCN(c2ccccn2)CC1 | -1.23 | i | -6* | 3.3 | i | i | i | i
Cc1ccccc1C(=O)NNC(=S)NC(=O)c1ccc(Cl)cc1Cl | 1.44 | i | -9.25* | -3.6 | 100* | i | 45.2%* | i
CCCCn1c(SCC(=O)N2c3ccccc3CCc3ccccc32)nc2c1c(=O)n(C)c(=O)n2C | 0.02 | i | i | -2.9 | i | i | . | .
CCC(Sc1nc2ccncc2[nH]1)C(=O)Nc1cc(Cl)ccc1C (stereo unspecified) | -2.67 | i | -5.86* | -9.1 | i | i | i | i
Fc1ccc(OCCOCCOc2cccc3[nH]ccc23)cc1 | -0.53 | i | -5.3* | -4.7 | i | i | i | i
COc1cccc2sc(Nc3nc(-c4ccncc4)cs3)nc12 | -0.26 | i | i | 8.6 | i | i | . | .
Cc1ccc(C(C)(C)C)c(OCCCn2ccnc2)c1 | -1.56 | i | i | -9.5 | i | i | . | .
CC1CCCN(CCCNC(=O)c2ccc3c(c2)N(Cc2ccccc2F)C(=O)c2ccccc2S3(=O)=O)C1 (stereo unspecified) | -0.27 | i | -7.12* | 1.9 | i | i | 34.6%* | i
O=C(O)c1cc([N+](=O)[O-])cc([N+](=O)[O-])c1N1CCN(c2cccc(C(F)(F)F)c2)CC1 | 1.23 | i | -5.27* | -0.4 | i | i | i | i
COC(=O)CC1(CC(N)=O)SCCS1 | . | i | . | . | . | . | . | .
Cc1cc(NCCCn2ccnc2)n2ncc(-c3ccc(Cl)cc3)c2n1 | -4.48 | i | -5.41* | 16.2 | i | i | 61.3%* | i
CCN(C(=O)c1ccc(S(=O)(=O)N2CCCCC2)cc1)C1CCS(=O)(=O)C1 (stereo unspecified) | 1.91 | i | i | . | i | i | . | .
CCCc1cc(=O)[nH]c(SCC(=O)Nc2ccc(Br)cc2Br)n1 | 0.21 | i | i | -10.8 | i | i | . | .
OC1CCCN(c2c3c(nc4cc(-c5cccc(F)c5)nn24)CCCC3)C1 (stereo unspecified) | 1.46 | i | -5.23* | -1.1 | i | i | i | i
Cc1cccc(C)c1-n1cccc1/C=C1/C(=N)N2C(=NC1=O)SN=C2S(C)(=O)=O | 0.13 | i | -5.49* | -4.3 | 25* | i | 50.5%* | i
CC(=O)N1CCN(C2c3cccc4cccc(c34)C2NS(=O)(=O)c2ccccc2)CC1 (stereo unspecified) | 1.33 | i | i | 5.8 | i | i | . | .
CN(Cc1cccc2cnccc12)C(=O)c1cc(COc2ccc(F)cc2F)on1 | -0.94 | i | . | -5.8 | . | . | . | .
CCOC(=O)CC1(CC(=O)OCC)NC(=O)c2c(C)sc(C(=O)OCC)c2N1 | -0.11 | i | -5.13* | 7.0 | i | i | 38.3%* | i
O=C(NC1CCCCC1)C(c1ccccc1)N(C(=O)c1csnn1)C1CC1 (stereo unspecified) | 0.08 | i | i | -4.7 | i | i | . | .
SMILES | Kir21 inh | TMEM16A act | CHT inh | GPR7 antag | TMEM16A inh | CHT PAM | CHT inh conf | HEK293 MPD ctr
CC(CN1CCN(C)CC1)OC(=O)c1cccc(F)c1 (stereo unspecified) | -0.05 | i | i | -1.5 | i | i | . | .
CCCNc1nc2c(c(=O)n(C)c(=O)n2C)n1CCC(C)C | 0.23 | i | -6.87* | 5.1 | i | i | 45.9%* | i
c1ccc(-c2nc(N3CCCCCC3)c3ccccc3n2)nc1 | -0.07 | i | i | -10.0 | i | i | . | .
Cc1ccc(C(=O)C[n+]2cc(Br)cc(Br)c2)cc1 | 0.16 | i | -13.3* | -19.2 | i | i | 21.4%* | i
COc1ccc(-c2cc(C(=O)OCC(=O)c3ccc(C)c([N+](=O)[O-])c3)c3ccccc3n2)cc1 | 0.49 | i | i | 2.6 | i | i | . | .
CCCCNC(=O)C1CCN(S(=O)(=O)c2ccc3c(c2)CC(C)N3C(=O)C2CC2)CC1 (stereo unspecified) | -0.22 | i | i | -6.0 | i | i | . | .
COC(=O)N(NC(=O)C(O)(CCC(C)C)CCC(C)C)c1ccccc1 | 1.59 | i | i | 23.7* | i | i | i | i
CCOC(=O)c1c(NC(=O)CSc2nnc(C)c(=O)[nH]2)sc(C)c1-c1ccc(C)cc1 | 0.03 | i | i | -12.9 | i | i | . | .
Cc1ccnc(NC(=O)C(Cc2ccccc2)NC(=O)c2ccccc2)c1 (stereo unspecified) | . | i | . | . | . | . | . | .
CCN(CC)CCCn1c2c(c(SCC(=O)Nc3ccc(OC(F)(F)F)cc3)nc1=O)CCC2 | 0.79 | i | -12.2* | . | i | i | 38.4%* | i
CC(C)(C)OC(=O)N1CCN(C(=O)c2cccnc2Cl)CC1 | 1.42 | i | i | -6.7 | i | i | . | .
CC1(C)c2[nH]c3ccccc3c2C[C@@H]2C(=O)N(Cc3ccccc3)C(=O)N21 | -0.73 | i | -6.19* | . | i | i | 57.4%* | i
Nc1nnnn1CC(=O)N/N=C/c1ccccn1 | -0.01 | i | i | -12.1 | i | i | . | .
Cc1c2cnn(CC(=O)NCCCN3CC(C)CC(C)C3)c(=O)c2c(C)n1Cc1ccccc1Cl (stereo unspecified) | 0.15 | i | i | 1.1 | i | i | . | .
Fc1cccc(Cc2noc(CN3CCC(c4ccncc4)CC3)n2)c1 | 0.47 | i | -5.6* | -6.3 | i | i | 29.7%* | i
Cc1c(C)n(CCc2ccccc2)c2ncnc(NN)c12 | -0.8 | i | -6.1* | 17.7 | i | i | 61.1%* | i
